The subject of the test is VDR:RXRa (NR concentration 270 nM, RXRa partner concentration 90 nM). As to the kind of experiment: PBM binding z-score (relative to random genomic background probes); higher = stronger binding; sequences stand for … in GC…GCGATTGACAGCGTAGAATGAAGG
Here is the method:
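Protein-binding microarray (Agilent 4x180K custom design, double-stranded 60-nt probes: 5' GC cap, 34-nt variable region, 24-nt constant primer region; full probe sequence given). Purified or IVT nuclear receptor:RXRα heterodimers (3:1 NR:RXRα, mostly 270:90 nM) or homodimers were incubated for 1 h in PBS with 2% milk and no ligand, then detected with Alexa488 antibodies. Fluorescence from o1-orientation probes (~5 replicates averaged) was converted to z-scores against 500 random hg19 background probes. Variable regions are seed direct-repeat (DR0–DR5) sites, all their single-nucleotide variants and half-site ablations.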
TCGTATAGGTAATACAGGTGAAAGTCGGCATCTA: the PBM binding z-score was found to be 0.991.
In turn, ATCTCTAGATAACAAGTTCAGTGAAAGAGAGGAC came in with a PBM binding z-score of 1.45.
The result for ACTAGCAGGCCAAGTTTGGGTCACTCATACAAAG reads 0.68.
The result for CCTACTGGGCCACGAAAGGTCATTGATTCAGTGA reads 4.21.
The result for AGAATGAGGTTATTAAGATCTGGGAATTGCGGTC reads 1.33; that for TCTTGTATATCAAGCAGGTTAAGAAAGCCTGAGT, 0.659; that for ACTAGCAGGCCCAGGGTCACTCAAGATTAGTCCG, 2.19.
Consider CAGCCTGGGTCAGGGCCAGTATAGGAGGAACGTT, for which the PBM binding z-score stood at 0.152.
Next, TAGCCTAGGCCAGATCGGGCCAGTATACGCTATA: -0.802.
The result for CCAGACACGTGAGAAGGTAACTCAGCCTCGATTA reads -0.39.
The sequence CAAACTAGGTTACGAAAGGTCAAAGTCGAATGAC displayed a PBM binding z-score of 5.53.
Turning to CGAACGAGGGCATGAGTTGATAGCCAATGCCGAT, the PBM binding z-score stood at 1.09.
Next, CCTTACGGGTCACTAACAGGTTATAGCATTTGGA: 3.28.
The result for ATCTCTAGGTAAAGATAGTTCGGTGAATGCAAAT reads 0.244; that for TTACCAAGGTGAGCTAAGGTCGTTGATCCAACTC, 3.13; that for TTACCAAGGTGAGCTTAGGTCGTTGATCCAACTC, 0.561.
Next, CCGACTGGGGCAGAAAGGGTACCATACCATCCGG: -0.384; GATACAGGGTCAGCTAGAGGCCAGAGCATGGAAA: 3.04.
Take GCGACTGGGGCATCAGCAGGTGACCATAACTTAA: the PBM binding z-score is -0.635.
Next, CCTAGCAGGCCAGGGTCACTAAAGCATTTCGCTT: 2.08; ATATGTAGGTTAAGTGTCATTCAGGTTGGTTCGC: 2.28.
Next, CGTCAAAGTTCAACTAAGGTAACGGAAAGCACGC: 4.7; CAAACTAGGTCAGAGAGGTCAAAGTCCGTGCGTA: 7.57; GCTTGTAGATCAAGATTAAGAAAGACTAAGCTAA: -0.528.
Next, CCTCGGAGGACAGAAGGTCAGAGCTGTCCGCTTT: 1.02.
ATCTCTAGGTAACAGTTCAGTGAATCCCGAGGAT returned a PBM binding z-score of 0.208.
TTACCAAGGTGAAACGTCGTTGATGCACGCCTTG returned a PBM binding z-score of -0.243.
The result for TAGCCTAGGTCATGGGCCAGTAAACCACGCGAAC reads 2.07; that for TCTTGTAGATTAAAGGTTAAGAAAGCCGAAGCCT, 1.09; that for CCTACTAGGCCAAAGGTCATTGATTCCAATGCTC, 5.12.
Next, TCTTGTAGACCAACAGGAGGTTAAGAAAGATCGA: 0.492; CCTAGTTGGTGAAGGTCACACACGCTATAGGTAC: 3.4.
The result for GATACAGGGTCAGCAAGAGGCCAGAGTATGGAAA reads 3.43; that for TATACAGGGTCAAAGGCCAGAGTTCGAATGTCGA, 5.34; that for CCTAGCATGCCAATCTGGGTCACTCAAGGCTTGA, 0.733.
For CCTTGCAGGCCAGGGTCACTCAAGCATTTCGCTT, the PBM binding z-score worked out at 2.69.
The sequence ATCTATAGGTAAAGATAGTTCAGTGAATGCAAAT yielded a PBM binding z-score of 1.
The result for CCTACTGGACCAAAGGTCATTGATTCCAATGCTC reads 5.
The result for CATCCAAGGTCAAGGTCAGTGAAAGAGACTCGAA reads 5.07.
Next, CCTAGCAGGCCAATCTGAGTCACTCAAGGCTTGA: -0.947.

Values taken from the supplement of paper PMC6555819.
